Assay [1] is described as follows: qHTS assay to identify small molecule agonists of the estrogen receptor alpha (ER-alpha) signaling pathway in the presence of an antagonist - cell viability counter screen (AID 1259386).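 Further: cells exposed to compounds for 22 h at 37 °C before the viability read; nearly all actives have a fitted effect of over 30% in size.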 Further: potency means the concentration at half of the fitted maximal effect. The gist of the method: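 The test measures whether compounds kill ER-alpha reporter cells (VM7Luc4E2) under antagonist co-treatment (ICI-182,780, 10.0nM). Fluorescence from CellTiter-Fluor is read after a 22hr exposure.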
(In general: Quantitative high-throughput screening tests each substance at several concentrations.)

The target of assay [2] is Progesterone receptor (Homo sapiens) (UniProt P06401). Kind of assay: qHTS assay to identify small molecule agonists of the progesterone receptor (PR) signaling pathway (AID 1346784; calls by dose curve; further: nearly all actives have a fitted effect of over 30% in size). Summed up:
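Reporter assay, GripTite PR-UAS-bla HEK 293T cells: 16 hr exposure to DMSO-dissolved compounds at 37C, 5% CO2, in steroid-depleted (2% charcoal-stripped FBS) medium; beta-lactamase measured by FRET fluorescence.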

For assay [3] the target is unchanged. Kind of assay: qHTS assay to identify small molecule antagonists of the progesterone receptor (PR) signaling pathway (AID 1346795; active means well fitted inhibition curve with a large enough effect in the signal ratio in the repeat runs, not every such curve was filed as active; the % refers to the signal ratio). The gist of the method: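 Stimulus R5020 at 1 nM final; cells HEK293T PR-UAS-bla; medium with 2% charcoal-stripped FBS; compound exposure 16 hr at 37C, 5% CO2; detection by FRET beta-lactamase substrate, 2 hr, room temperature.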

The nature of assay [4]: qHTS assay to identify small molecule antagonists of the progesterone receptor (PR) signaling pathway - cell viability counter screen (AID 1346798). Further: series mostly up to about 92 µM; nearly all actives have a fitted effect of over 50% in size. The gist of the method: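 In the same plates used for the beta-lactamase readout, cell viability of compound- and R5020-treated PR-UAS-bla HEK293T cells (16 hr, 37C) was assessed by CellTiter-Glo luminescence.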
The nature of assay [5]: qHTS assay to identify small molecule agonists of the progesterone receptor (PR) signaling pathway - cell viability counter screen (AID 1346799; calls by dose curve; further: nearly all actives have a fitted effect of over 45% in size). Summed up:
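Multiplexed viability read: CellTiter-Glo luminescence, 30 min RT, following LiveBLAzer FRET measurement on PR-UAS-bla HEK293T cells exposed to compounds 16 hr.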

Assay [6] in a line: qHTS assay to identify small molecule antagonists of the TGF-beta/Smad signaling pathway - cell viability counter screen (AID 1346824). Further: nearly all actives have a fitted effect of over 50% in size. Summed up:
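SBE-bla HEK 293T cells, incubated overnight, then compound plus 0.25 ng/mL TGF-beta1 (stock added) for 5 hr at 37 C. Viability was read in the same wells by CellTiter-Glo luminescence after 30 min at room temperature.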

Assay [7] can be described thus: qHTS assay to identify small molecule agonists of the TGF-beta/Smad signaling pathway - cell viability counter screen (AID 1346829). Further: top concentration of the series differs between compounds; nearly all actives have a fitted effect of over 45% in size. Summed up:
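Here the cytotoxicity of library compounds is measured in SBE-bla HEK 293T cells treated for 5 hr, using CellTiter-Glo added to wells already read for the beta-lactamase reporter.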

Assay [8] is described as follows: qHTS assay to identify small molecule agonists of the TGF-beta/Smad signaling pathway (AID 1346859; active means well fitted activation curve with a large enough effect in the signal ratio in the repeat runs, not every such curve was filed as active; the % refers to the signal ratio; further: series mostly up to about 77 µM). The gist of the method: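 Screening used HEK 293T SBE-bla cells at 4,000/well. Test agents: 5 hr, 37 C. Detection: FRET substrate, 2 hr RT, then excitation 405 nm with emissions at 460 and 530 nm.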
In assay [9] the target is Thyrotropin-releasing hormone receptor (Homo sapiens) (UniProt P34981). Description: qHTS assay to identify small molecule antagonists of the thyrotropin-releasing hormone receptor (TRHR) signaling pathway (AID 1346877; active means well fitted inhibition curve with a large enough effect in the repeat runs, not every such curve was filed as active; further: series mostly up to about 51 µM). Summed up: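 Overnight-plated (18 h, 37 °C) HEK293 cells expressing TRHR were dye-loaded 2 h, treated with compound, then stimulated with TRH at 1 nM final. Fluorescence intensity was captured every second for 3 min.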
Thyrotropin-releasing hormone receptor (Homo sapiens), sequence (P34981 whole entry, looked up): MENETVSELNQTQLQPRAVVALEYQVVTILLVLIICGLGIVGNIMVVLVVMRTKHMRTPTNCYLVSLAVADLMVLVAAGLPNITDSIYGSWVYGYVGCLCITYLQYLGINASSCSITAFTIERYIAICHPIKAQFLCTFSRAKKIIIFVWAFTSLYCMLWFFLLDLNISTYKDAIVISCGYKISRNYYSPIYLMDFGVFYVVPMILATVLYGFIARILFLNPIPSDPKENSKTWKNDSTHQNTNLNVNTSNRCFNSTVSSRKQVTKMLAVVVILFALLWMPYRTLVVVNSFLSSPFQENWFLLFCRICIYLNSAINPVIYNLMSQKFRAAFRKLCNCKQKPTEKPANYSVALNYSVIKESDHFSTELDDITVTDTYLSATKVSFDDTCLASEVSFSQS

The target is the same in assay [10]. Kind of assay: qHTS assay to identify small molecule agonists of the thyrotropin-releasing hormone receptor (TRHR) signaling pathway (AID 1346891; calls by dose curve; further: series mostly up to about 58 µM). The gist of the method:
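Readout was intracellular calcium fluorescence in TRHR-Hek293 cells. Cells were incubated 18 h, dye-loaded 2 h at 37 °C, and treated with compound in agonist mode.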

Where “and” joins values, the source holds several entries; their conditions need not be identical. Equal values may be shown once. Inconclusive results are not listed. Calls of active or inactive are those of the source. Unless noted, the call rests on the fitted dose curve; in most records, active means well fitted curve in the direction sought with a large enough effect in the repeat runs; inconclusive means weak or mixed curves; inactive means no such curve, though single readings can be large; an effect the other way counts as inactive or inconclusive.

Progesterone receptor (Homo sapiens), sequence (P06401 whole entry, looked up): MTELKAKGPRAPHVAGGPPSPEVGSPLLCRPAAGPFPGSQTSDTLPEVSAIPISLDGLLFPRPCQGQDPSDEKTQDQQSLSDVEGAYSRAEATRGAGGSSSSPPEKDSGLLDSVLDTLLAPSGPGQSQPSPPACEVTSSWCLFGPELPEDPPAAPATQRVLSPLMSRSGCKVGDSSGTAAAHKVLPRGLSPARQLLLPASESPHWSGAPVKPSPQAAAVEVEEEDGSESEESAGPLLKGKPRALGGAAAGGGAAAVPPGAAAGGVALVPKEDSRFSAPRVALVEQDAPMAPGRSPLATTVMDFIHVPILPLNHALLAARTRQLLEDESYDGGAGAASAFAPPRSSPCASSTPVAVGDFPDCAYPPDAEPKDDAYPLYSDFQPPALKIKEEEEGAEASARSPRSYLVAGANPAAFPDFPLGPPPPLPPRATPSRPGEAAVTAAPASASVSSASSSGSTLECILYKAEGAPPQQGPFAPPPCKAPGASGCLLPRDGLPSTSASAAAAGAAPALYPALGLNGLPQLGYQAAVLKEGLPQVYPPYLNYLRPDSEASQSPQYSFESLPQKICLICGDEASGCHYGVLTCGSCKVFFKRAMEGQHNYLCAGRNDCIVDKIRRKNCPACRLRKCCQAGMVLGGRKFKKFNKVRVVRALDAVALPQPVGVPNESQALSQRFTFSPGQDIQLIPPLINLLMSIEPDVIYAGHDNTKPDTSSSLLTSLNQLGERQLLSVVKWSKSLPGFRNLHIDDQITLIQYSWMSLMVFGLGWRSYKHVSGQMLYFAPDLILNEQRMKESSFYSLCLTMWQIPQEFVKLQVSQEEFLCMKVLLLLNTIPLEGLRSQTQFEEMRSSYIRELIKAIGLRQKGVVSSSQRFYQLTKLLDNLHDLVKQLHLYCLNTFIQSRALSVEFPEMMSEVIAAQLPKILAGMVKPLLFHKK

With `CC(O)C(=O)O` (stereo unspecified), the Potency result in assay [1], in assay [2], in [4], in assay [5] and in assay [7] was “inactive” in each case. Besides, the compound was called inactive in assay [3], in [6], in assay [8], in [9] and in assay [10].
In the case of `Nc1ccc(S(=O)(=O)Nc2nccs2)cc1`, the Potency result in assay [1], in assay [2], in assay [4], in assay [5] and in assay [7] was “inactive” in each case. Besides, the call in [3], in [6] and in [8] was inactive.
In the case of `CCCC(O)C(CC)CO` (stereo unspecified), the Potency result in assay [1], in assay [2], in assay [4] and in assay [5] was “inactive” in each case. In addition, the result in [3], in [6] and in assay [8] was inactive.
In the case of `O=C(O)C(=O)O`, the Potency result in assay [1], in assay [2], in assay [4] and in [5] was “inactive” in each case. Further, the call in assay [3], in assay [6] and in assay [8] was inactive.
With `COc1c2occc2cc2ccc(=O)oc12`, the Potency entry in assay [1], in assay [2], in [4] and in assay [5] was “inactive” in each case. Moreover, the call in assay [3], in assay [6] and in assay [8] was inactive.
`CC(=O)Nc1nnc(S(N)(=O)=O)s1`: the Potency result in assay [1], in assay [2], in [4], in assay [5] and in assay [7] was “inactive” in each case. For the same compound, the compound was called inactive in assay [3], in [6], in [8], in assay [9] and in [10].
On to `NC(N)=NC(=O)c1nc(Cl)c(N)nc1N`, for which the Potency result in assay [1], in assay [2], in [4], in [5] and in [7] was “inactive” throughout. Also, the outcome in [3], in assay [6], in assay [8], in [9] and in assay [10] was inactive.
Consider `CC(C)[C@@H]1CC[C@@H](C)C[C@H]1O`, for which the Potency entry in assay [1], in assay [2], in assay [4], in [5] and in [7] was “inactive” throughout. Besides, the compound was called inactive in assay [3], in assay [6], in [8], in [9] and in assay [10].
As for `CC1(C)[C@@H]2CC[C@@]1(C)C(=O)C2`, the Potency result in [1], in assay [2], in [4], in assay [5] and in assay [7] was “inactive” each time. In addition, the result in assay [3], in [6], in assay [8], in assay [9] and in [10] was inactive.
On to `O=C(O)c1cc(N=Nc2ccc(S(=O)(=O)Nc3ccccn3)cc2)ccc1O`, for which the Potency in assay [1] was 61.3 µM (active) and 30.6 µM (active) and 29.8 µM (active). Moreover, the Potency entry in [2], in [4], in assay [5] and in assay [7] was “inactive” in each case. For the same compound, the outcome in assay [3], in [6] and in assay [8] was inactive.
On to `CC(O)CN(CCN(CC(C)O)CC(C)O)CC(C)O` (stereo unspecified), for which the Potency result in assay [1], in [2], in [4], in [5] and in assay [7] was “inactive” each time. Also, the compound was classed as inactive in [3], in [6], in assay [8], in [9] and in assay [10].
Turning to `CNC[C@H](O)c1cccc(O)c1`, the Potency entry in assay [1], in assay [2], in assay [4] and in assay [5] was “inactive” throughout. The compound was classed as inactive in assay [3], in [6] and in assay [8].
As to `CC(O)CO` (stereo unspecified), the Potency entry in assay [1], in [2], in [4], in [5] and in assay [7] was “inactive” throughout. The compound was classed as inactive in assay [3], in assay [6], in assay [8], in assay [9] and in assay [10].
Regarding `OC(Cn1cncn1)(Cn1cncn1)c1ccc(F)cc1F`, the Potency entry in assay [1], in assay [2], in assay [4] and in assay [5] was “inactive” in each case. Also, the outcome in assay [3], in assay [6] and in assay [8] was inactive.
Consider `O=c1cc[nH]c(=S)[nH]1`, for which the Potency entry in assay [1], in assay [2], in [4], in [5] and in assay [7] was “inactive” in each case. For the same compound, the call in assay [3], in assay [6], in assay [8], in assay [9] and in assay [10] was inactive.
On to `N=C(N)c1ccc(OCCCCCOc2ccc(C(=N)N)cc2)cc1`, for which the Potency entry in [1], in assay [2], in assay [4], in [5] and in assay [7] was “inactive” throughout. Further, the outcome in [3], in assay [6], in [8], in assay [9] and in assay [10] was inactive.
Turning to `Nc1ccc(O)c(C(=O)O)c1`, the Potency in [1] is 48.1 µM (active) and 54.5 µM (active). Further, the Potency entry in [2], in assay [4], in assay [5] and in [7] was “inactive” each time. Besides, the outcome in [3], in assay [6], in assay [8], in assay [9] and in assay [10] was inactive.
For the compound `Nc1ccc(S(=O)(=O)c2ccc(N)cc2)cc1`, the Potency entry in assay [1], in [2], in assay [4], in assay [5] and in [7] was “inactive” in each case. Moreover, the compound was classed as inactive in assay [3], in assay [6], in [8], in assay [9] and in [10].

These data come from PubChem BioAssay (Tox21).
